Drawing on PubChem BioAssay (EPA / NIEHS), this text covers AC50 and outcome for eleven molecules.

Structures are written as SMILES. Inconclusive results are not listed. Activity calls are given as the source filed them. Rule for the calls: active = hit-call score of the fitted dose curve at least 0.9, where 1 is the maximum; inconclusive = response in the unintended direction; inactive = score below 0.9.

This experiment deals with human Protein Tyrosine Phosphatase Receptor Type C (PTPRC), PTPRC (gene 5788) (UniProt P08575). The experiment is described as follows: NVS_ENZ_hPTPRC: NovaScreen (NVS) Enzymatic Assay for human Protein Tyrosine Phosphatase Receptor Type C (PTPRC) (AID 2283212). As to the method: NVS_ENZ_hPTPRC is a biochemical, single-readout assay that uses extracted gene-proteins from yeast cells in a cell-free assay. Measurements were taken 1 hour after chemical dosing in a 96-well plate.NVS_ENZ_hPTPRC is one of one assay component(s) measured or calculated from the NVS_ENZ_hPTPRC assay. It is designed to make measurements of enzyme activity, a form of enzyme reporter, as detected with absorbance signals by Colorimetric technology.Data from the assay component NVS_ENZ_hPTPRC was analyzed into 1 assay endpoint. This assay endpoint, NVS_ENZ_hPTPRC, was analyzed in the positive analysis fitting direction relative to DMSO as the negative control and baseline of activity. Using a type of enzyme reporter, loss-of-signal activity can be used to understand changes in the enzymatic activity as they relate to the gene PTPRC. Furthermore, this assay endpoint can be referred to as a primary readout, because this assay has produced multiple assay endpoints where this one serves a enzymatic activity function. To generalize the intended target to other relatable targets, this assay endpoint is annotated to the phosphatase intended target family, where the subfamily is receptor tyrosine phosphatase.
Chain of human Protein Tyrosine Phosphatase Receptor Type C (PTPRC), PTPRC (gene 5788) (P08575 whole entry, looked up): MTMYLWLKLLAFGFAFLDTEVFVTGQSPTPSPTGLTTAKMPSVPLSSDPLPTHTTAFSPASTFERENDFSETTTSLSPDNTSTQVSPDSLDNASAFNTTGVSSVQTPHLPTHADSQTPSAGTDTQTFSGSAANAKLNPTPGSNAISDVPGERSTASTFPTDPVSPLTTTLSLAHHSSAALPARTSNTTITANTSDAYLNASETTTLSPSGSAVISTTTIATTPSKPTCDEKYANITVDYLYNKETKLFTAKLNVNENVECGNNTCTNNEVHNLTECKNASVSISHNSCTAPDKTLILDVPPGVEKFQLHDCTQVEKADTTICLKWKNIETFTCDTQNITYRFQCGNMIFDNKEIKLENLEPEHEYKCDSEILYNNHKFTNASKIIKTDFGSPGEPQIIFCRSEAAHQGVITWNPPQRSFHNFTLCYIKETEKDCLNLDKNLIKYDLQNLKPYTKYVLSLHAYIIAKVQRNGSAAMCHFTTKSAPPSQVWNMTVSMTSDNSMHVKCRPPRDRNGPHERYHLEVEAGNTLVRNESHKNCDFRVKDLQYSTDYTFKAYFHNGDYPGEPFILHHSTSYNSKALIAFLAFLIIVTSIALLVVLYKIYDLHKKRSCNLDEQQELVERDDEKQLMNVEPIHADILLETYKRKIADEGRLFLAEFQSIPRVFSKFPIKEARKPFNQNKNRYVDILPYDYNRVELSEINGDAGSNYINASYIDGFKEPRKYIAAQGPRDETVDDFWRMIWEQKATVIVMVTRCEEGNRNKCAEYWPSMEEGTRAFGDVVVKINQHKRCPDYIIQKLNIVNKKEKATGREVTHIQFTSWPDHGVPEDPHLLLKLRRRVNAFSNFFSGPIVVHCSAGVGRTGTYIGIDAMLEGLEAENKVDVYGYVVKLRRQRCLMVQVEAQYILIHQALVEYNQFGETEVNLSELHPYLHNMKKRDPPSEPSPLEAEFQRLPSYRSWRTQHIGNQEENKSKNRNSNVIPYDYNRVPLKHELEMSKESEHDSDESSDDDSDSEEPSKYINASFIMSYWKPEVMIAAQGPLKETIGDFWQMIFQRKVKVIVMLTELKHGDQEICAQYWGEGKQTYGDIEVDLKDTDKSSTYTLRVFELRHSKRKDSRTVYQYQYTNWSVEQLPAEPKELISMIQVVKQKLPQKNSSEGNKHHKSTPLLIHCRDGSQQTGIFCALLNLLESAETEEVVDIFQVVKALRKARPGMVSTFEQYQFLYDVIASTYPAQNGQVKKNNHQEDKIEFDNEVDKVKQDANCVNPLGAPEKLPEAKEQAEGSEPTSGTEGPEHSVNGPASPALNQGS
Binding assays used specific radioligands (tritiated, iodinated) with non-radioactive competitive displacement ligands in agonist or antagonist protocols (as indicated) and various reference compounds and inhibitors to titrate specific binding to receptors and transporters. Most enzyme assays (CYPs, kinases, phosphatases, proteases, HDACs) used recombinant protein and specific substrates (fluorescence mostly, some colorimetric and radioactive) and inhibitors, followed by a biochemical separation of substrate and product. All assays for the biochemical HTS were initially run in duplicate at a single concentration (10 uM for CYP450 assays and 25 uM for all others). Assay-chemical combinations meeting a pre-defined threshold (e.g., 30% inhibition and other criteria defined below) were then run in singleton concentration-response format with maximum concentration of 20 uM for CYPs and 50 uM for all others. Each assay was run with positive and negative controls, and concurrent controls on every plate. The follow-up (secondary) screen tested active chemical-pairs in concentration series, as well as a few additional assays not tested in the primary screen, some selected negative inactives, and several cases re-run in the concentration series for confirmatory purposes.
On to `Cc1cccc(N)c1N`, for which the concentration at half-maximal activity (AC50) – broadly, the midpoint of the concentration-response curve, whichever way the signal moves – was 15.8 µM (active). The same measure, in the same setting: the same measure for `CN(C)[C@@H]1C(=O)C(C(N)=O)=C(O)[C@@]2(O)C(=O)C3=C(O)c4c(O)cccc4[C@@](C)(O)[C@H]3C[C@@H]12`: 15.6 µM (active). Consider `ClCCOCCCl`, for which the molecule was classed as inactive. Regarding `C[C@]12C=CC3=C4CCC(=O)C=C4CC[C@H]3[C@@H]1CC[C@@H]2O`, the concentration at half-maximal activity (AC50) is 9.63 µM (active). Turning to `Nc1ccc(Cl)cc1N`, the AC50 is 16.2 µM (active).

As for `[O-][Cl+]O`, the molecule was classed as inactive. Regarding `c1ccc(NNc2ccccc2)cc1`, the AC50 is 18.2 µM (active). For the molecule `CN(C)C(=O)Nc1ccc(Cl)cc1`, the call was inactive. For the molecule `O=[N+]([O-])c1ccc(Oc2ccc(Cl)cc2Cl)cc1`, the outcome was inactive. Take `COC(=O)c1ccccc1N`: the result was inactive.

As for `CC(C)(C)C(O)(CCc1ccc(Cl)cc1)Cn1cncn1` (stereo unspecified), the molecule was called inactive.
